# F508del corr: correctors of CFTR F508del function in bronchial epithelial cells. CFBE cells, YFP halide quenching; stimulated with forskolin plus potentiator P3; % fluorescence drop versus neutral controls. activity (quench increase), % at 7.58 µM. hit rate 0.36% among 350,000;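 active = mean added fluorescence quench of at least 8% versus neutral control, with both replicates also reaching 8%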;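 also: cells transiently co-express mutant CFTR-F508del with the halide-sensitive YFP; corrector assay measuring rescue of mutant channel to the surface after 24 h compound exposure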
# RAD54 inh: RAD54 (human) branch migration inhibition; AID 602329; RAD54 Holliday junction branch migration, FAM/BHQ fluorescence; hit rate 0.14% among 360,000; inhibition, % at 10.4 µM;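 active = mean normalized replicate activity at least 40 and at least half of replicates scoring 40 or more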;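 also: 0% = median of neutral control wells and 100% = median of positive control wells; inhibitors cause a drop in the FAM fluorescence signal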
# Target sequence (Q92698 whole entry, looked up): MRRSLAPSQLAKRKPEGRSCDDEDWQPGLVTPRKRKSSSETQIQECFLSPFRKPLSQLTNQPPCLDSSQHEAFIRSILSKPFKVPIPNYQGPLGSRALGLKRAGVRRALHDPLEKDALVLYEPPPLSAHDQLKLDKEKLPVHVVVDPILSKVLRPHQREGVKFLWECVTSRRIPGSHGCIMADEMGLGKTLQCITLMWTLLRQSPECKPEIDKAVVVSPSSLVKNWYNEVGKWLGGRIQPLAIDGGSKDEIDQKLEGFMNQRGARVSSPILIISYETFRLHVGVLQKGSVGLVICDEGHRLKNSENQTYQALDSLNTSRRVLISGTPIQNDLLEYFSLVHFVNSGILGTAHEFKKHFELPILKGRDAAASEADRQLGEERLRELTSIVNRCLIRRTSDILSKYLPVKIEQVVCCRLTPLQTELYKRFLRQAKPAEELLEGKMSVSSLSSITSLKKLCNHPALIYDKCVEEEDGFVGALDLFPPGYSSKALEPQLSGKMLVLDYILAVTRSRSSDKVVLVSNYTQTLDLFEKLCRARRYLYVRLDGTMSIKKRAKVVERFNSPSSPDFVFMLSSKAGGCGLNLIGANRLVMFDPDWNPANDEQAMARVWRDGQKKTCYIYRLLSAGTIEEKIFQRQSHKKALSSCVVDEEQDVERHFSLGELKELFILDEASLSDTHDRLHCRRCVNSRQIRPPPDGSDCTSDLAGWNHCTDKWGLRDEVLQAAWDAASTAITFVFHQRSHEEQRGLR
# PvdQ inh: P. aeruginosa PvdQ acylase inhibition. purified PvdQ acylase, fluorescence plate reader. inhibition, % at 10 µM. hit rate 0.063% among 340,000. AID 488965; in the data active = inhibition above about 30%, passing the limit was not always enough;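 also: 0% = vehicle neutral wells and 100% = reference inhibitor wells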
# N-glyco inh: blocks N-linked glycosylation in D54 reporter cells. D54 ERlucT glycosylation luciferase reporter, 24 h; percent of 100 nM tunicamycin response. reporter increase, % at 12.5 µM. hit rate 0.23% among 360,000. AID 588692;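 active = mean luciferase reporter signal, scaled so untreated is 0 and the glycosylation-blocking control 100, at or above a set limit in every replicate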;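 also: luciferase carries N-glycosylation sites so blocking glycosylation raises the light; 0% = median of neutral control wells and 100% = median of 100 nM tunicamycin wells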
# RAD52 inh: RAD52 (human) annealing inhibition | P43351 | recombinant RAD52 DNA annealing, FRET fluorescence | inhibition, % at 18.7 µM | hit rate 0.46% among 360,000;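 active = every replicate showing at least 50% inhibition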
# dFosB act: activators of mouse delta FosB homodimer | P13346 | hit rate 0.99% among 340,000 | purified delta FosB, TAMRA-CDK5 oligo fluorescence polarization; percent of positive-control signal above neutral wells | activation, % at 25 µM;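 active = mean activation above about 17%, with every replicate also reaching it, limit read from the data, passing the limit was not always enough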
# * marks the source's active call; other numbers are inactive results; . = no result given. Only some compounds are listed: those with a hit (about 1.5% of all), similar ones and a draw of the others.
SMILES,F508del corr,RAD54 inh,PvdQ inh,N-glyco inh,RAD52 inh,dFosB act
CCOC(=O)N1CCN(c2nc3ccccn3c(=O)c2C=O)CC1,0.3,-8.4,31.2*,-1.1,-17.7,0.4
CCCNC(=O)[C@@H]1[C@@H](CO)[C@@H]2Cn3c(ccc(C4=CCCCC4)c3=O)[C@H]1N2Cc1cocn1,-1.8,-4.2,.,.,-3.7,.
COc1ccccc1N=C1SC(C(=O)Nc2cccc(Cl)c2Cl)C(N)=C1C(N)=O (stereo unspecified),9.5*,.,-11.0,19.8,-22.6,-10.4
C[C@H]1CN([C@@H](C)CO)C(=O)c2cc(C3=CCCC3)cnc2O[C@@H]1CN(C)C(=O)C1CC1,2.5,.,.,.,.,.
COc1cc(O)c(C(=O)/C=C/c2ccccc2)c(OC)c1,0.0,-6.4,0.5,41.7*,6.0,-2.0
Cn1nc(-c2ccc(Cl)cc2)c2cc(C(=O)NCCN3CCOCC3)sc21,3.7,22.7,-25.0,0.9,-1.2,-33.8
COCC(=O)N(C)C[C@@H]1Oc2cc(-c3ccc(OC)cc3)ccc2S(=O)(=O)N([C@H](C)CO)C[C@H]1C,0.9,-4.6,.,.,6.9,.
C[C@H](CO)N1C[C@H](C)[C@@H](CN(C)C(=O)NC2CCCCC2)Oc2cc(C#Cc3ccc(F)cc3)ccc2S1(=O)=O,8.5*,3.7,.,.,-11.9,.
C#CCOCCOCCOCCNc1nc(N2CCN(C(=O)[C@H](CCCCN)n3cc([C@@H](N)C(C)CC)nn3)CC2)nc(N2CCN(C(=O)[C@H](Cc3cc4ccccc4[nH]3)n3cc([C@@H](N)C(C)CC)nn3)CC2)n1 (stereo partly specified),.,45.6,-17.5,0.1,.,63.4*
C[C@@H]1CCCCO[C@H](CN(C)C(=O)c2ccccc2)[C@@H](C)CN([C@H](C)CO)C(=O)c2cc(NC(=O)CCCN(C)C)ccc2O1,1.0,-2.8,.,.,6.7,.
COCC(=O)N1[C@H](CO)[C@H]2c3ccccc3N(C(=O)C3CC3)C[C@H]21,1.9,7.4,.,.,0.0,.
NC(=O)c1nsc(C(=O)N(c2ccc(F)cc2)C(C(=O)NC2CCCC2)c2ccncc2)c1N (stereo unspecified),-1.4,-11.1,-7.6,0.8,3.5,9.4
Cc1sc2nc(SCCN(C)C)n(-c3ccccc3)c(=O)c2c1-c1ccc(F)cc1,-1.3,10.9,5.2,3.7,6.5,22.4*
Cc1cccc([C@@H]2[C@@H]3C(=O)N(Cc4ccccc4)C(=O)[C@@H]3[C@]3(Cc4ccccc4)C(=O)N(c4cccc(Cl)c4)C(=O)N23)c1,-3.3,6.7,-15.4,40.7*,-1.8,-1.3
C[C@H]1CN([C@@H](C)CO)C(=O)c2cc(NS(=O)(=O)c3ccc(Cl)cc3)ccc2O[C@@H]1CN(C)S(=O)(=O)c1ccc(F)cc1,1.7,2.8,.,.,-5.5,.
O=C(Nc1ccncc1)c1sc2ccccc2c1Cl,0.4,.,-1.0,1.3,-12.3,-23.9
CCOCCCNC(=O)c1cc2c(-c3ccc(Cl)cc3)nn(C)c2s1,1.8,-1.8,-4.3,5.6,-20.9,-42.6
CC(C)(C)[S@@](=O)N1Cc2cc(C(=O)NCc3ccc4c(c3)OCO4)nc(-c3cccc(-c4ccncc4)c3)c2[C@H]1CCO,2.1,-1.7,.,.,48.1,.
COc1cccc(CNC(=O)C[C@H]2CC[C@H](NS(=O)(=O)c3ccccc3OC)[C@H](CO)O2)c1,-0.2,-1.5,.,.,-10.0,.
O=C(NCC[C@H]1CC[C@@H](NS(=O)(=O)c2cccc(F)c2)[C@H](CO)O1)c1cnccn1,-1.3,2.5,.,.,-8.0,.
O=C(N[C@H]1CC[C@@H](CCNS(=O)(=O)c2cccc(Cl)c2)O[C@H]1CO)c1ccncc1,1.9,7.2,.,.,-11.3,.
CC(OC(=O)c1ccc(Cl)nc1)C(=O)Nc1ccc(S(=O)(=O)N2CCCC2)cc1 (stereo unspecified),-0.1,2.5,-10.2,-1.1,-10.7,-10.7
COc1nc(Nc2ccc([N+](=O)[O-])cc2)nc(NC2CCCCC2)n1,.,1.3,1.9,0.2,-8.6,28.9*
O=c1cc(-c2ccccc2)[nH]c2ccc(F)cc12,8.6*,0.1,-11.4,23.2,-1.1,-8.4
O=C(Nc1ccc2c(c1)[C@H]1C[C@H](CC(=O)N3CCOCC3)O[C@@H](CO)[C@H]1O2)NC1CCCC1,1.6,-3.6,.,.,9.4,.
SMILES,F508del corr,RAD54 inh,PvdQ inh,N-glyco inh,RAD52 inh,dFosB act
Cc1ccc(S(=O)(=O)Nc2ccc3c(c2)C(=O)N([C@@H](C)CO)C[C@@H](C)[C@@H](CN(C)CC2CCCCC2)OCCCC[C@@H](C)O3)cc1,-1.2,3.7,.,.,56.3*,.
O=S(=O)(c1cccs1)N1CCCc2ccccc21,.,-1.1,-7.4,-1.4,.,0.7
COc1ccc(S(=O)(=O)Nc2ccc(-c3ccc4nnc(C)n4n3)cc2)c(OC)c1,-2.6,3.5,2.0,9.2,-19.9,21.8*
COc1cc2nc(N(CCCN(C)C)C(=O)c3ccc(S(=O)(=O)N4CCc5ccccc5C4)cc3)sc2cc1OC,-1.1,14.1,-4.6,-7.0,49.5,5.4
CCNC(=S)NNC(=O)CC(C)C,9.5*,.,-14.4,0.1,-7.7,2.5
COc1ccc(CN(C)C[C@H]2OCCCC[C@@H](C)Oc3ccc(NS(=O)(=O)c4ccc(Cl)cc4)cc3C(=O)N([C@@H](C)CO)C[C@H]2C)cc1,5.4,-6.7,.,.,54.7*,.
CN(C)CCCNc1nc2cc(-c3cncnc3)sc2c(=O)n1C,-1.9,29.0,.,0.7,6.9,.
COc1ccc(CC(=O)Nc2ccc(-c3ccc4nnc(C)n4n3)cc2)cc1OC,-4.0,-13.4,-3.5,30.4*,-25.7,-22.9
Fc1cccc(-c2ccc(C3[C@H]4CNC[C@@H]3N4Cc3ccccc3F)cc2)c1 (stereo partly specified),-2.0,.,.,.,59.7*,.
C#CCOCCOCCOCCNc1nc(N2CCN(C(=O)[C@H](CCCCN)n3cc([C@@H](N)CC(C)C)nn3)CC2)nc(N2CCN(C(=O)[C@H](Cc3cc4ccccc4[nH]3)n3cc([C@@H](N)Cc4ccc(O)cc4)nn3)CC2)n1,.,11.3,-12.6,-1.0,.,59.3*
Cc1cc(C(=O)N2CC=C(c3ccccc3)CC2)c2ccccc2n1,9.9*,.,-17.8,17.5,-19.6,-10.3
C[C@H](CO)N1C[C@H](C)[C@H](CN(C)Cc2ccncc2)OCCCC[C@H](C)Oc2ccc(NC(=O)c3ccncc3)cc2C1=O,-3.6,8.8,.,.,-5.6,.
CN(C)CC(=O)Nc1ccc2c(c1)[C@@H]1C[C@H](CC(=O)N3CCOCC3)O[C@H](CO)[C@@H]1O2,-2.5,-13.0,.,.,.,.
